Shown are actives, neighbours in structure and some others; about 0.33% of the full set was active somewhere.
FXIIa inh – human FXIIa protease inhibitors, primary screen, biochemical, single well | AID 701, 2007 | Coagulation factor XII (Homo sapiens), P00748 | purified human FXIIa, AMC substrate fluorescence, 2 h | hit rate 0.2% among 33,000 | inhibition, % at 10 µM; in the data active = inhibition above about 30%;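 note: 0% = enzyme with vehicle only and 100% = no enzyme blank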
FXIa single inh – human FXIa protease inhibitors, primary screen, biochemical, single compound per well; hit rate 0.3% among 33,000; inhibition, % at 10 µM; Coagulation factor XI (Homo sapiens), P03951; purified human FXIa, fluorogenic AMC substrate cleavage;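 active = inhibition above 40% in the primary screen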;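 note: 0% = enzyme without compound and 100% = blank wells lacking enzyme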
* marks the source's active call; other numbers are inactive results.

SMILES | FXIIa inh | FXIa single inh
CCCc1nc2ccccc2c(=O)n1-c1ccc(OC)cc1 | 1 | 42*
CCOC(=O)c1c(C)n(Cc2ccccc2)c2ccc(OCC(O)Cn3nc(C)cc3C)cc12 (configuration not stated) | -15 | 101*
CN(C)CCc1nc2ccccc2c(=O)n1-c1ccccc1 | 6 | -2
C#CCOCOCC#CCN(CC)CC | 5 | 9
COCCOC(=O)c1c(C)n(C)c2ccc(OC(=O)N(C)C)cc12 | 5 | 11
CN1CCN(C(=O)OC2c3nccnc3C(=O)N2c2ccc(Cl)cn2)CC1 (configuration not stated) | 8 | 7

Screening data as filed in PubChem BioAssay.
